For 31 sequences, binding signal results are on record in article PMC5700166.

Where a chain is given by its changes, count along the chain named.

Common to all, as to test: protein-binding microarray (PBM); PBM: ~300 nM protein, 6 mM HEPES pH 7.8, 80 mM KCl, 0.5 mM EDTA, 0.5 mM EGTA, 6% glycerol, 35 ng/ul poly-dIdC, 1% milk, 1 h, room temperature; Ap Aiptasia and Nv Nematostella (sea anemones) / Co Capsaspora / Aq Amphimedon (sponge) / Dm Drosophila / Hu human; RHD is the Rel homology domain; high values mean tight binding
Holding throughout (conditions): dsDNA, one strand shown

One assay deals with T1, GST-Dm-Relish (Drosophila melanogaster, UniProt Q94527 99-473).
T1 sequence: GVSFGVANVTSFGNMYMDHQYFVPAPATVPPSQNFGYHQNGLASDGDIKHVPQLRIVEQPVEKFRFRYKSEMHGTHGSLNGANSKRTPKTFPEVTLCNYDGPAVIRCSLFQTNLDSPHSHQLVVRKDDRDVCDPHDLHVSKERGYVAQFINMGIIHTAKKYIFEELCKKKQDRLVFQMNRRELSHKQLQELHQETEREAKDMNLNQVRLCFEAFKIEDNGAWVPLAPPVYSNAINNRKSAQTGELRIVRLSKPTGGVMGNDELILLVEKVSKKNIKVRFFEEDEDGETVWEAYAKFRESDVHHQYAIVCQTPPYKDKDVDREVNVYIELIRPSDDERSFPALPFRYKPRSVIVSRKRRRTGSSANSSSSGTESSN

The target in a further assay is T2, GST-Aq-NF-kB (Amphimedon queenslandica, UniProt A9Y5G7 2-389).
T2 sequence: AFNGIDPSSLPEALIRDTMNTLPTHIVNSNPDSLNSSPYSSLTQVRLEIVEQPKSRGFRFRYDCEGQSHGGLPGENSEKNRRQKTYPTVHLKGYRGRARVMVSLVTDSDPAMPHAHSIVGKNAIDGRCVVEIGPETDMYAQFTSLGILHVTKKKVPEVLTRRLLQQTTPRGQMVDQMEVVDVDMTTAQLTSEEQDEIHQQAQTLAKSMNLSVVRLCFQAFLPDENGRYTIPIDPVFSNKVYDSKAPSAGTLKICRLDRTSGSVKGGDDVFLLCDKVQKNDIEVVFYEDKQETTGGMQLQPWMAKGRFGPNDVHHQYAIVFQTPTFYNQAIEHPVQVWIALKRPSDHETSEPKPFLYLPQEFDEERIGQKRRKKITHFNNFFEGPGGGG

Another assay addresses GST-Hu-p50 (Homo sapiens, UniProt P19838 7-356).
For assay [1], the target named is T3, GST-Nv-NF-kB (Cys allele) (Nematostella vectensis, UniProt E5G601 2-411).
T3 sequence: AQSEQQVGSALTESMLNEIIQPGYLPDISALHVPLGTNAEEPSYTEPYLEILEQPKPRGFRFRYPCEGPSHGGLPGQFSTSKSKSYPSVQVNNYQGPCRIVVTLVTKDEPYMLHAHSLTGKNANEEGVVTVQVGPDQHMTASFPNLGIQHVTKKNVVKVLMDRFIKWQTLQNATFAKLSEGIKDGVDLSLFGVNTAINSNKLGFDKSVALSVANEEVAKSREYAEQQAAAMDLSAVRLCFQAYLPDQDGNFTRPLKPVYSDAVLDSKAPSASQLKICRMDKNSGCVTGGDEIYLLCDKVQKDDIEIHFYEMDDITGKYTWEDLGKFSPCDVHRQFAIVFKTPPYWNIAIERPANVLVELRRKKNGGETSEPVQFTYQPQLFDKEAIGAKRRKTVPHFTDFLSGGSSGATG

In assay [2] the target is T4, GST-Nv-NF-kB (Ser allele) (Nematostella vectensis, UniProt A7UNT2 2-411).
T4 sequence: T3 sequence with Q21R, C66S, S207N, E215Q, V217A, E225K, A268E, D399E

The next assay addresses T5, GST-Co-NF-kB (Capsaspora owczarzaki, UniProt F1ARL5 200-546).
T5 sequence: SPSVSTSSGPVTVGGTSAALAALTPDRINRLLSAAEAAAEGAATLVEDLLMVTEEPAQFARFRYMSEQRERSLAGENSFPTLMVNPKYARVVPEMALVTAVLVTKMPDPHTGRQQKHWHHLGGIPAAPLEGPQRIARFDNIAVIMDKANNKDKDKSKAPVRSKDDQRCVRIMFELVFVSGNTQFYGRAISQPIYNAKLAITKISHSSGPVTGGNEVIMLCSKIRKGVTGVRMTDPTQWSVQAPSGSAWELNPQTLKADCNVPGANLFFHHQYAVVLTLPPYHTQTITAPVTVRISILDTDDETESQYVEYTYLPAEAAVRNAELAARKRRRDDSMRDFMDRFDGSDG

A further assay concerns the target T6, GST-Ap-NF-kB RHD (Exaiptasia pallida (Aiptasia), UniProt A0A913YAJ5 2-422).
T6 sequence: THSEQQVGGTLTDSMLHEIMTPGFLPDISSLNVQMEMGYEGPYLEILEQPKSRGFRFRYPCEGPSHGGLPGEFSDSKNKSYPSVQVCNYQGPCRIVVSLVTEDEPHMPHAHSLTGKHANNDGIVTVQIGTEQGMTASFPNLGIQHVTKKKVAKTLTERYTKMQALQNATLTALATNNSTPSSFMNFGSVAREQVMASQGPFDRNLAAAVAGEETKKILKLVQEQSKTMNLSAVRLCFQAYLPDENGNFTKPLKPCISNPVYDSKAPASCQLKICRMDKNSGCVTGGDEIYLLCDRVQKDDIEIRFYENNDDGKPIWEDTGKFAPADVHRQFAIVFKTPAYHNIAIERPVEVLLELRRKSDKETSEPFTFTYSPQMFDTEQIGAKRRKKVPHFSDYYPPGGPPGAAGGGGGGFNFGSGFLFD

Chain of GST-Hu-p50 (P19838 7-356): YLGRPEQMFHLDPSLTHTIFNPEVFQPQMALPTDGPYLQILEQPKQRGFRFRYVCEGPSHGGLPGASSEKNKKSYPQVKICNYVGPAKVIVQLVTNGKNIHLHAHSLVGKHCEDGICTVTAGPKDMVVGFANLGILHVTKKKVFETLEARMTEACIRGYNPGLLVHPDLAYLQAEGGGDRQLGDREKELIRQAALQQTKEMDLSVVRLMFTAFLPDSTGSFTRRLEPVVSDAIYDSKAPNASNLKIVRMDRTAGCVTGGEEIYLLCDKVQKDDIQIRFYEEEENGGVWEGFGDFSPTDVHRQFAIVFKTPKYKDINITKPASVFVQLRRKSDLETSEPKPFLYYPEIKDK

Regarding “CCGATTAACATCAGGAAAGTACATGATGTTAATCGGGTCTTGATTCGCTTGACGCTGCTG”, the values for the binding signal with GST-Dm-Relish and in the assay with GST-Aq-NF-kB were 6.88 z-score and 1.61 z-score, respectively.

Turning to “CCGATTAACATCAAAAAAAGTACTGATGTTAATCGGGTCTTGATTCGCTTGACGCTGCTG”, the binding signal in the assay with GST-Dm-Relish stood at 7.01 z-score; with GST-Aq-NF-kB, 1.54 z-score.

For “CCGATTAACATCAGGAGTTTCCATGATGTTAATCGGGTCTTGATTCGCTTGACGCTGCTG”, the binding signal with GST-Dm-Relish was 1.28 z-score; in the assay with GST-Aq-NF-kB it was 2.43 z-score.

For the sequence “CCGATTAACATCACGGAAAATCCTGATGTTAATCGGGTCTTGATTCGCTTGACGCTGCTG”, the binding signal with GST-Dm-Relish was 1.04 z-score; with GST-Aq-NF-kB, 3.9 z-score.

“CCGATTAACATCAGGAATTCCACTGATGTTAATCGGGTCTTGATTCGCTTGACGCTGCTG”: the binding signal came to 3.07 z-score with GST-Dm-Relish and 1.57 z-score with GST-Aq-NF-kB.

With “CCGATTAACATCAGGTTTTTCCATGATGTTAATCGGGTCTTGATTCGCTTGACGCTGCTG”, the figures for the binding signal in the assay with GST-Dm-Relish and with GST-Aq-NF-kB were 2.68 z-score and 2.64 z-score, respectively.

As for “CCGATTAACATCAGAAATTTCCATGATGTTAATCGGGTCTTGATTCGCTTGACGCTGCTG”, the binding signal with GST-Dm-Relish amounted to 1.25 z-score; with GST-Aq-NF-kB, 1.68 z-score.

Turning to “CCGATTAACATCAAAGGAATTTCTGATGTTAATCGGGTCTTGATTCGCTTGACGCTGCTG”, the binding signal with GST-Dm-Relish was 1.13 z-score; with GST-Aq-NF-kB it was 1.12 z-score.

For “CCGATTAACATCAGGATTTTCCATGATGTTAATCGGGTCTTGATTCGCTTGACGCTGCTG”, the binding signal in the assay with GST-Dm-Relish is 1.28 z-score; in the assay with GST-Aq-NF-kB, 2.57 z-score.

In the case of “CCGATTAACATCACTGGAATTCCTGATGTTAATCGGGTCTTGATTCGCTTGACGCTGCTG”, the binding signal with GST-Dm-Relish is 2.95 z-score; with GST-Aq-NF-kB it was 1.7 z-score.

With “CCGATTAACATCAAAAAACTTCCTGATGTTAATCGGGTCTTGATTCGCTTGACGCTGCTG”, the figures for the binding signal in the assay with GST-Dm-Relish and with GST-Aq-NF-kB were 1.56 z-score and 1.4 z-score, respectively.

As for “CCGATTAACATCACGGTTTTTCCTGATGTTAATCGGGTCTTGATTCGCTTGACGCTGCTG”, the binding signal stood at 3.51 z-score with GST-Dm-Relish and 3.6 z-score with GST-Aq-NF-kB.

“CCGATTAACATCACGGAATTTTATGATGTTAATCGGGTCTTGATTCGCTTGACGCTGCTG”: the results for the binding signal in the assay with GST-Dm-Relish and with GST-Aq-NF-kB were 1.2 z-score and 2.25 z-score, respectively.

“CCGATTAACATCAGAAAATTTCCTGATGTTAATCGGGTCTTGATTCGCTTGACGCTGCTG”: the binding signal in the assay with GST-Dm-Relish turned out to be 1.75 z-score; with GST-Aq-NF-kB, 2.09 z-score.

For “CCGATTAACATCAGGAATTCCAATGATGTTAATCGGGTCTTGATTCGCTTGACGCTGCTG”, the results for the binding signal with GST-Dm-Relish and with GST-Aq-NF-kB were 2.77 z-score and 1.38 z-score, respectively.

For the sequence “CCGATTAACATCAGGAAAGACCATGATGTTAATCGGGTCTTGATTCGCTTGACGCTGCTG”, the binding signal was 1.35 z-score in the assay with GST-Dm-Relish and 1.49 z-score with GST-Aq-NF-kB.

For the sequence “CCGATTAACATCAAAGGATTTCCTGATGTTAATCGGGTCTTGATTCGCTTGACGCTGCTG”, the figures for the binding signal in the assay with GST-Dm-Relish and with GST-Aq-NF-kB were 1.74 z-score and 1.01 z-score, respectively.

Consider “CCGATTAACATCACGGAATTGCCTGATGTTAATCGGGTCTTGATTCGCTTGACGCTGCTG”, for which the binding signal came out at 1.01 z-score with GST-Dm-Relish and 1.14 z-score with GST-Aq-NF-kB.

With “CCGATTAACATCAGGGCAAGTACTGATGTTAATCGGGTCTTGATTCGCTTGACGCTGCTG”, the binding signal in the assay with GST-Dm-Relish was 1.44 z-score; with GST-Aq-NF-kB it was 2.28 z-score.

Regarding “CCGATTAACATCAAAAATTCCGTTGATGTTAATCGGGTCTTGATTCGCTTGACGCTGCTG”, the binding signal with GST-Dm-Relish was determined as 1.08 z-score; with GST-Aq-NF-kB, 2.1 z-score.

Regarding “CCGATTAACATCAGAGGATTTCCTGATGTTAATCGGGTCTTGATTCGCTTGACGCTGCTG”, the binding signal with GST-Dm-Relish worked out at 1.74 z-score; with GST-Aq-NF-kB, 1.55 z-score.

As to “CCGATTAACATCAAGGATTTTCCTGATGTTAATCGGGTCTTGATTCGCTTGACGCTGCTG”, the binding signal with GST-Dm-Relish is 1.44 z-score; with GST-Aq-NF-kB it was 3.08 z-score.

Consider “CCGATTAACATCAAGGAAAGTCCTGATGTTAATCGGGTCTTGATTCGCTTGACGCTGCTG”, for which the binding signal in the assay with GST-Dm-Relish came out at 3.16 z-score; with GST-Aq-NF-kB, 4.65 z-score.

Turning to “CCGATTAACATCACAGAATTTCCTGATGTTAATCGGGTCTTGATTCGCTTGACGCTGCTG”, the binding signal was 1.09 z-score in the assay with GST-Dm-Relish and 1.36 z-score in the assay with GST-Aq-NF-kB.

“CCGATTAACATCAGCAAATTTCCTGATGTTAATCGGGTCTTGATTCGCTTGACGCTGCTG”: the binding signal with GST-Hu-p50 worked out at 1.07 z-score.

Consider “CCGATTAACATCAGGTCTTTCCATGATGTTAATCGGGTCTTGATTCGCTTGACGCTGCTG”, for which the results for the binding signal with GST-Dm-Relish and with GST-Aq-NF-kB were 1.02 z-score and 1.55 z-score, respectively.

For the sequence “CCGATTAACATCACGGAAAAAACTGATGTTAATCGGGTCTTGATTCGCTTGACGCTGCTG”, the binding signal in assay [1] was 1.12 z-score; in assay [2], 1.13 z-score; with GST-Co-NF-kB, 1.37 z-score; with GST-Dm-Relish, 1.6 z-score; in the assay with GST-Hu-p50 it was 1.36 z-score.

In turn, “CCGATTAACATCAGGAAATGGGATGATGTTAATCGGGTCTTGATTCGCTTGACGCTGCTG” returned a binding signal with GST-Ap-NF-kB RHD of 1.33 z-score.

In the case of “CCGATTAACATCATTTCTTACGGTGATGTTAATCGGGTCTTGATTCGCTTGACGCTGCTG”, the binding signal with GST-Dm-Relish is 1.25 z-score; with GST-Hu-p50, 1.44 z-score.

Sequence “CCGATTAACATCACCTTTTACATTGATGTTAATCGGGTCTTGATTCGCTTGACGCTGCTG” displayed a binding signal with GST-Hu-p50 of 1.53 z-score.

Consider “CCGATTAACATCAAAAAATTCCATGATGTTAATCGGGTCTTGATTCGCTTGACGCTGCTG”, for which the values for the binding signal with GST-Dm-Relish and with GST-Aq-NF-kB were 2.59 z-score and 1.71 z-score, respectively.
